GIRK2 act – Activators of human GIRK2-containing channels; P48051; 34,000 tested, under 10 active; activation (% efficacy), % for hits at 37.5 µM; HEK293 GIRK2/NPY4 cells, thallium flux fluorescence;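 active means primary screen hit, no activity in plain HEK293 cells, and in GIRK2-only cells above 5% efficacy rising with concentration; inactive means the rest, including fluorescent compounds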;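 further: efficacy is normalized control-subtracted fluorescence 15 s after thallium addition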
Target sequence (P48051 whole entry, looked up): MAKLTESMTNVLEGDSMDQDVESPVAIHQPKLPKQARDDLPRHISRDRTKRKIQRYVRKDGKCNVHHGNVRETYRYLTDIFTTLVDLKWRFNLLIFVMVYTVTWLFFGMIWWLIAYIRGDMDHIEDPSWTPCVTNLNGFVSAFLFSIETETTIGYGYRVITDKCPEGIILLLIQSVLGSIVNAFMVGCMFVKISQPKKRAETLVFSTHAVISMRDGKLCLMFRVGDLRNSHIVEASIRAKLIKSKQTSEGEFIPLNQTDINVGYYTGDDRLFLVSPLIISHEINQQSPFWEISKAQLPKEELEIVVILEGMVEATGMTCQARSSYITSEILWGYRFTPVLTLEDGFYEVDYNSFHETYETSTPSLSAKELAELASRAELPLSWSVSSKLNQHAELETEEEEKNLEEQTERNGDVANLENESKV
AMPAR-TARP mod – modulators of AMPA receptor GluA2-stargazin complexes; AID 1259245; hit rate 3.5% among 40,000; HEK293 GluA2+stargazin, membrane potential dye (FDSS), glutamate EC50; hits were called plate by plate, in both directions; O88602+P19491; calls only at 30 µM;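 active means any of four per-well response measures lying three or more SD from its plate-wide compound average, in either direction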
Of the large screens only hits and unclear results are named; the others gave an inactive call. Shown is part of a subset that was picked to be rich in hits.

Cc1ccc(Oc2ccc(N(C)C(=O)c3ccc(Br)o3)cc2)nn1	none
CCCCOc1ccc(C(=O)NCC2CCN(Cc3ccco3)CC2)cc1	none (no result: AMPAR-TARP mod)
CCOCC(=O)NCC1CCN(C(=O)Nc2ccccc2OC)CC1	none
CN(C)C(=O)Cc1ccc(NC(=O)C2(c3ccc(F)cc3)CC2)cc1	none (no result: AMPAR-TARP mod)
O=C(Cc1ccc(F)cc1)Nc1cc(-c2cccs2)nn1CCO	none
Cc1cc(C(F)F)n2ncc(C(=O)NC3CCCCCC3)c2n1	none (no result: GIRK2 act)
CON(C)C(=O)C1CN(C(=O)c2cnccn2)C1	none
CC(C)N1CCc2c(sc(NC(=O)c3ccn(C)n3)c2C(N)=O)C1	none
O=C(Nc1cccc(C(F)(F)F)c1)C1CCCN(C(=O)Nc2cccs2)C1 (centres undefined)	AMPAR-TARP mod active
COc1ccc(C(=O)Nc2cc3c4c(c2)CCN4C(=O)CC3)cc1	AMPAR-TARP mod active
CCS(=O)(=O)c1cccc(C(=O)N(CCN2CCOCC2)c2nc3c(C)c(C)ccc3s2)c1	AMPAR-TARP mod active (no result: GIRK2 act)
Cc1cc(C)n(-c2cc(NCCNS(=O)(=O)c3cccs3)ncn2)n1	none
c1ccc(-c2nnc(-c3ccncc3)o2)cc1	none (no result: GIRK2 act)
O=C(NNC(=O)c1ccc(=O)n(Cc2ccccc2)c1)c1ccc(Cl)cc1	none
COc1cccc(-c2cc(C(=O)O)c3[nH]c(-c4ccccc4)nc3n2)c1O	none (no result: AMPAR-TARP mod)
Cn1c(=O)c2c(nc(N3CCOCC3)n2CCSc2nnnn2-c2ccccc2)n(C)c1=O	none (no result: GIRK2 act)
Cc1cn2c3c(=O)n(CCCc4ccccc4)c(=O)n(C)c3nc2n1C1CCCC1	none
COc1ccc(Cc2nnc(SCC(=O)Nc3cc(OC)ccc3OC)n2N)cc1	none
COc1ccc(C(=O)Nc2cc(C3CC3)nn2-c2nc(C(C)C)cc(=O)[nH]2)cc1OC	AMPAR-TARP mod active
NC(=O)C1Cc2ccccc2N1C(=O)c1ccc(Cl)c([N+](=O)[O-])c1 (centres undefined)	none
COc1cc(OC)cc(C(=O)N2CCC3(CC2)NC(=O)NC3=O)c1	none
CC(C)c1ccc(NC(=O)Cn2nc3c4cc(F)ccc4ncn3c2=O)cc1	none
COc1ccc2nc(-c3ccc(OC)c(NS(=O)(=O)c4ccccc4F)c3)cn2n1	none (no result: AMPAR-TARP mod)
O=C(CC1CCCC1)Nc1nc(CSCc2ccc(F)cc2)cs1	AMPAR-TARP mod active
CCn1c(C2CC(=O)N(C(C)(C)C)C2)nc2ccccc21 (centres undefined)	none (no result: GIRK2 act)
Cc1ccccc1NC(=O)N(CCc1ccccc1)Cc1ccccn1	none
Cn1nc(-c2cccc(NC(=O)c3cccnc3)c2)ccc1=O	AMPAR-TARP mod active
Cc1cc(N(C)C)nc(NCCNC(=O)c2ccc(Br)o2)n1	none (no result: AMPAR-TARP mod)
COc1cccc(C(CNC(=O)C(=O)Nc2cc(C)nc3ccccc23)N2CCOCC2)c1 (centres undefined)	none
COc1ccc(/C=C2\Oc3c(cc4c(c3C)OCN(Cc3ccco3)C4)C2=O)cc1OC	AMPAR-TARP mod active
COc1ccc(-c2ccc(SCC(=O)Nc3ccccc3Cl)nn2)cc1OC	AMPAR-TARP mod active (no result: GIRK2 act)
CC(C)(C)N1CC(c2nc3ccccc3n2Cc2ccccc2Cl)CC1=O (centres undefined)	AMPAR-TARP mod active (no result: GIRK2 act)
O=C(Nc1cccc(C(F)(F)F)c1)N1CCC2(CC1)NC(=O)N(Cc1ccccc1)C2=O	AMPAR-TARP mod active
CCCS(=O)(=O)N1CCCc2cc(NC(=O)NCCCc3ccccc3)ccc21	AMPAR-TARP mod active
O=C(Cc1ccc(NS(=O)(=O)c2ccc3c(c2)CCCC3)cc1)N1CCOCC1	none
COc1ccc(NC(=O)Nc2ccc3c(c2)CN(C(=O)c2cccs2)CC3)c(OC)c1	none
COc1cccc(COC(=O)c2nnn(-c3ccc(C)cc3)c2C)c1	AMPAR-TARP mod active (no result: GIRK2 act)
COc1ccc(OC)c(C(=O)CSc2nccn(-c3ccc(Cl)cc3)c2=O)c1	none (no result: GIRK2 act)
CSc1ccccc1C(=O)NCC1CCN(C(=O)c2snnc2C)CC1	none
O=C(/C=C/c1cccs1)NCC1CCN(Cc2ccsc2)CC1	AMPAR-TARP mod active
O=C(Nc1cccnc1)c1ccc(S(=O)(=O)NCc2cccs2)o1	none
CCCNC(=O)Cn1nc2c(c1NC(=O)c1ccc([N+](=O)[O-])o1)CSC2	none
COc1ccc(CNC(=O)C(=O)NCC2CCN(Cc3ccco3)CC2)cc1	AMPAR-TARP mod active
COc1ccccc1NC(=O)c1ccc(S(=O)(=O)N(C)C2CCCCC2)cc1	none (no result: GIRK2 act)
COc1ccc(NC(=O)CSc2nc(-c3ccc(C)cc3)c3ccccc3n2)c(OC)c1	AMPAR-TARP mod active
COc1ccc(OC)c(S(=O)(=O)Nc2ccc3c(c2)N(C(=O)C2CC2)CC3)c1	none
CC(C(=O)NCCc1cccs1)n1nnc2ccccc2c1=O (centres undefined)	none
CCOC(=O)c1scc(-c2ccc(C)cc2)c1S(=O)(=O)N1CCN(c2ccccn2)CC1	AMPAR-TARP mod active
O=C(CSc1ncc(S(=O)(=O)c2ccc(Br)cc2)c(=O)[nH]1)Nc1ccccc1F	AMPAR-TARP mod active (no result: GIRK2 act)
Cc1nc(NCC2CCCO2)nc(NC2CCCCC2)c1[N+](=O)[O-] (centres undefined)	AMPAR-TARP mod active
Cc1cc(NC(=O)C(=O)NCC(c2cccs2)N2CCOCC2)c2ccccc2n1 (centres undefined)	AMPAR-TARP mod active (no result: GIRK2 act)
CCOc1ccc2c(c1)sc(=NC(=O)c1ccc(S(=O)(=O)C(C)C)cc1)n2CCOC	AMPAR-TARP mod active
CC1(C)CC(=O)C2=C(C1)NC1=C(C(=O)c3ccccc31)C2c1cccnc1 (centres undefined)	none (no result: GIRK2 act)
Cc1ccc(S(=O)(=O)c2cnc(SCC(=O)Nc3ccc(Br)cc3)[nH]c2=O)cc1	none
Cc1nc2c(sc3cccc(F)c32)c(=O)n1CC(=O)NC1CCCCC1	none (no result: AMPAR-TARP mod)
Cc1ccc(S(=O)(=O)N2CCC(c3nc(-c4ccccc4)no3)CC2)cc1	none
Cc1ccc(S(=O)(=O)CCCC(=O)N(Cc2ccccc2)Cc2ccccc2)cc1	AMPAR-TARP mod active
COc1cccc(C(=O)Nc2ccc3nc(C)n(-c4ccc(C)cc4)c(=O)c3c2)c1	none (no result: GIRK2 act)
O=C(Nc1ccc2c(c1)OCO2)C1CCN(c2ccc(-c3ccc(Cl)cc3)nn2)CC1	AMPAR-TARP mod active
COc1ccc(S(=O)(=O)N2CCCCC2CC(=O)NCc2ccccc2Cl)cc1 (centres undefined)	AMPAR-TARP mod active (no result: GIRK2 act)
COc1cccc(-c2nnc3ccc(OCCNC(=O)Nc4cccc(C)c4)nn23)c1	none
Cc1ccc(N2CCN(c3ccc(S(=O)(=O)c4ccccc4)nn3)CC2)c(C)c1	none
COc1cccc(C(=O)N2CCC(c3cccs3)CC2)c1OC	none
CCOC(=O)c1cccc(NC(=O)Cn2cccc(-c3nc(-c4ccc(C)cc4)no3)c2=O)c1	none
COc1ccc(-n2nnc(C(=O)OCc3nc(-c4ccc(Cl)cc4)oc3C)c2C)cc1	none (no result: GIRK2 act)
COc1ccc2sc(N(CCN3CCOCC3)C(=O)c3cccc(F)c3)nc2c1	none
CSc1ccccc1CN1CCC(CNC(=O)/C=C/c2ccccc2)CC1	AMPAR-TARP mod active
COc1cc2c(cc1OC)CN(CC(O)COc1ccccc1OC)CC2 (centres undefined)	none
COc1ccccc1CNC(=O)C(=O)NCCC1CCCCN1S(=O)(=O)c1ccc(F)cc1 (centres undefined)	none (no result: GIRK2 act)
COc1ccc(S(=O)(=O)N2CCCCC2CC(=O)NCCCc2ccccc2)cc1 (centres undefined)	none (no result: GIRK2 act)
COCCn1c(N)c(S(=O)(=O)c2cccc(Cl)c2)c2nc3ccccc3nc21	AMPAR-TARP mod active
COc1ccc(-c2cc(CC(=O)N3CCC(C(N)=O)CC3)no2)cc1	none
Cc1ccc(-c2ccc(N3CCN(C(=O)Cc4cccs4)CC3)nn2)cc1	none
CCCN(CCC)S(=O)(=O)c1ccc(C(=O)Nc2ccccc2OC)cc1	AMPAR-TARP mod active (no result: GIRK2 act)
O=C(Nc1ccc(-n2cnnn2)cc1)c1csc(-c2cnccn2)n1	none
Nc1c(C(=O)N2CCCC2)sc2nc(-c3ccco3)c3c(c12)CCCC3	AMPAR-TARP mod active (no result: GIRK2 act)
CC(C)CCN1C(=O)C(C)(C)COc2ccc(NC(=O)c3cc(=O)c4ccccc4o3)cc21	AMPAR-TARP mod active

Bioassay records deposited in PubChem by several laboratories.
